# Laboratory results from PubChem BioAssay AID1851 (National Center for Advancing Translational Sciences (NCATS), 2009).
# The whole screen tested about 16,000 compounds, of which about 5,700 (36%) were called active. About 24% were inconclusive and are not listed. The list shows a part of the results. Values without a mark were called inactive. Calls come from the whole dose curve; as a rule, active = well fitted curve in the direction sought with a large enough effect; inconclusive = small, poorly fitted or top-dose-only effect, or effect the other way; inactive = no such curve, though single readings can be large or run the other way.
# Biological target: Cytochrome P450 1A2 (Homo sapiens) (UniProt P05177)
# Assay: Cytochrome panel assay with activity outcomes
# Conditions: recombinant CYP, pro-luciferin dealkylation, luminescence, p450-cyp1a2; series mostly up to 57.1 µM; activity, negative = inhibition: at the top concentration
# % is set by controls: 0 for no effect and ±100 for the full control effect.
# Sequence of Cytochrome P450 1A2 (Homo sapiens) (P05177 whole entry, looked up): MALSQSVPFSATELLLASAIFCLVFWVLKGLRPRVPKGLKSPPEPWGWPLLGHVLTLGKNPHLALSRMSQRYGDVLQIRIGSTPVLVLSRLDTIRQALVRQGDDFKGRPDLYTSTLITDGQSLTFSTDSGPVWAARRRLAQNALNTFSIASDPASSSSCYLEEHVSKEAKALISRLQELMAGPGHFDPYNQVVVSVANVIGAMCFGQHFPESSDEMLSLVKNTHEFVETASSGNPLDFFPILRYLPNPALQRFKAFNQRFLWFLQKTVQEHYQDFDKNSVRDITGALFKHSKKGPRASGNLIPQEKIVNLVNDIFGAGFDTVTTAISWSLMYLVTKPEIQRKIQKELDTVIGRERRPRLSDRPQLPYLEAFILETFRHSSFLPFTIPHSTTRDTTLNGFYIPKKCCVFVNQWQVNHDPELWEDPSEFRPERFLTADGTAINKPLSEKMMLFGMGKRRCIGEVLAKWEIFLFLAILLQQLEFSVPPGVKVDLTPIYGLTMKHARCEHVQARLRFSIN
Structure (SMILES),AC50,"activity, negative = inhibition"
COc1ccc(-n2c(=O)c(-c3cn(C)c4ccccc34)nc3cncnc32)cc1,0.316 µM (active),
CO[C@H]1COC(=O)C/C=C\[C@@H](C)[C@H](OC)COC(=O)[C@H]2CCCN2C(=O)C/C=C\[C@@H]1C,,3.92% [at 11.4 µM]
COC(=O)c1ccc(C(=O)OC)c(NC(=O)CSCc2ccc(Br)cc2)c1,0.891 µM (active),
CCOc1ccc(N(CC(=O)NCc2ccc(OC)cc2)S(=O)(=O)c2c(C)noc2C)cc1,,-6.85%
CN(C1CCCCC1)S(=O)(=O)c1ccc(NC(=S)NC(=O)c2cccs2)cc1,,3.78%
C[C@@H]1NC(=O)[C@@H](C)COC(=O)[C@H](C)NC(=O)[C@@H](C)COC1=O,,0.211% [at 11.4 µM]
O=C1CCCN1CC(CN1CCOCC1)Sc1nnnn1-c1ccccc1 (configuration not stated),,-4.25%
O=C(O)c1ccc(/C=N\N=C2c3ccccc3-c3ccccc32)cc1,0.126 µM (active),
C[N+](C)(C)c1cc2c(nn1)Nc1ccccc1S2,2 µM (active),
Cc1ccc(/C=C2\SC(=S)N(CCCC(=O)Nc3ccccn3)C2=O)cc1,10 µM (active),
CC(C)c1ccc(N(C(=O)C(F)(F)F)C(C(=O)NC2CCCCC2)c2ccncc2)cc1 (configuration not stated),,-19.1%
COc1ccc(Cc2nnc(NC(=O)CSc3ccc(C)cc3)s2)cc1OC,,-19.1%
COCC(=O)N1CCC2(CCCN(c3cccc(-c4ccccc4)c3)C2)CC1,15.8 µM (active),
COc1ccc(/C=N/NC(N)=S)cc1OC(=O)c1cccc2ccccc12,1.58 µM (active),
CCC(=O)Nc1cc2c(cc1C(=O)c1ccccc1)OCCO2,25.1 µM (active),
Cc1ccc(N(Cc2ccc([N+](=O)[O-])cc2)C(=O)c2ccco2)cc1,12.6 µM (active),
C[n+]1cccc(CNC(=O)/C=N/O)c1,,1.69%
CCCCCSc1nncc(=O)[nH]1,,-14.7%
CCC/C=C(\CCC)C(NC(=O)c1cccs1)c1ccc(C(=O)OC)cc1 (configuration not stated),5.01 µM (active),
C/C(CC(=O)NCCCN1CCOCC1)=N\NC(=O)COc1ccc(Cl)cc1,2.51 µM (active),
CCC[C@H]1C(=O)N2C(N(C)C)=Nc3ccc(C)cc3N2C1=O,1.58 µM (active),
COc1ccc(C2/C(=C(/O)c3ccccc3)C(=O)C(=O)N2c2ccccn2)c(OC)c1 (configuration not stated),,-28.1%
O=C(N1CCOCC1)N1CCN(c2ccccc2)CC1,,-12.8%

Structure (SMILES),AC50,"activity, negative = inhibition"
O=C(c1csnn1)N1CCC2(CCN(Cc3nccs3)CC2)CC1,,-4.92%
N=C(N)c1ccc(N)cc1,,6.37%
COc1ccc(NC(=O)N2CCCC3(CCN(C(=O)c4c(C)noc4C)CC3)C2)cc1,,12.3%
Cc1ccc(/C=C/C(=O)N2CC(C)CC(C)C2)o1 (configuration not stated),8.91 µM (active),
COC(=O)N1CCC[C@@]2(CCN(C(=O)Nc3cccc(C#N)c3)C2)C1,,-19.3%
Cc1cccc(CSCCNC(=O)c2ccc(N(C)S(=O)(=O)c3ccccc3)cc2)c1,inactive,
O=C(c1ccco1)N1CCC2(CC1)CCN(c1ccccc1)CC2,inactive,
c1cncc(CNc2nc(-c3ccc4c(c3)OCO4)nc3ccccc23)c1,0.1 µM (active),
COc1cccc(-c2cc(NCc3cnc(C)cn3)ncn2)c1,5.01 µM (active),
COc1ccc(-c2nc3cnc(N4CCN(C)CC4)nc3n(CCC#N)c2=O)cc1,,-15.1%
CCOC(OCC)P(=O)(O)CCCNCc1ccc(Cl)c(Cl)c1,,-38%
Cc1ccc(CNC(=O)CCNS(=O)(=O)c2ccc3c(c2)c(=O)n(C)c(=O)n3C)cc1,,15.7%
Cc1[nH]n(-c2ccc(S(=O)(=O)O)cc2)c(=O)c1N=Nc1ccccc1,,-10.5% [at 11.4 µM]
CCC(=S)/C=C1\Sc2ccc3ccccc3c2N1CCCS(=O)(=O)O,,-13.1%
COCCn1c(=O)c(-c2cc(F)cc(F)c2)nc2cncnc21,2 µM (active),
Cc1noc(C)c1-c1nc(NCCN2CCOCC2)c2ccccc2n1,2.51 µM (active),
CC(=O)NCCNc1ncnc2ccc(-c3ccccc3C(F)(F)F)cc12,10 µM (active),
COc1ccc2[nH]cc(CCNc3ncncc3-c3ccc(N(C)C)cc3)c2c1,0.251 µM (active),
CC1CCCC(C)N1C(=O)C1CC(c2ccc(F)cc2)=NO1 (configuration not stated),,-45.5%
COc1ncc2nc(CCc3ccccc3)c(=O)n(CCC#N)c2n1,15.8 µM (active),
CC[C@@H](Nc1ncnc2nc[nH]c12)C(=O)O,,-2.91% [at 11.4 µM]
CCn1c(SCC(=O)Nc2nc3ccc(C)cc3s2)nc2c(c1=O)SC(C)C2 (configuration not stated),1.58 µM (active),
CCN(C(=O)CSc1nc2cc(C(=O)OC)ccc2c(=O)n1Cc1ccco1)c1cccc(C)c1,2.51 µM (active),

Structure (SMILES),AC50,"activity, negative = inhibition"
CCOC(=O)N1CCC(NC(=O)c2cc(S(=O)(=O)N3CCCC3)cn2C)CC1,,-27.9%
Clc1ccc(Sc2ccc(/C=N/n3cnnc3)o2)cc1,14.1 µM (active),
COc1cc(NC(=S)Nc2ccc(S(=O)(=O)N3CCOCC3)cc2)cc(OC)c1OC,2.51 µM (active),
COc1ccc(CNc2ccnc(-c3cccnc3)n2)c(OC)c1,0.316 µM (active),
Cc1cc(NC(=O)C2C3C(=O)N(Cc4ccc(Cl)cc4)C(C(=O)NC(C)(C)C)C34C=CC2(C)O4)no1 (configuration not stated),,2.8%
CO[C@@H]1COC(=O)[C@@H](C)NC(=O)C/C=C\[C@@H](C)[C@H](NS(=O)(=O)c2ccc(C)cc2)COC(=O)[C@H](C)NC(=O)C/C=C\[C@H]1C,,1.37% [at 11.4 µM]
Cc1cccc(CNc2ncncc2-c2cccc(NS(C)(=O)=O)c2)c1,12.6 µM (active),
Nc1ncnc2c1nc(Br)n2[C@@H]1O[C@H]2COP(=O)(O)O[C@@H]2[C@H]1O,,-8.7%
NC(N)=NNC(=O)C(=O)O,,-1.69% [at 11.4 µM]
C[C@@]12CCC(=O)C=C1CC[C@@H]1[C@@H]2[C@H](O)C[C@]2(C)[C@@H]1CC[C@]2(O)C(=O)COC(=O)CCC(=O)O,,1.05%
COc1ccccc1/C=N/NC(=O)CC(=O)Nc1ccc(Cl)c(Cl)c1,1.78 µM (active),
CCCCN(CC)S(=O)(=O)c1ccc(C(=O)Nc2nnc(CSC)o2)cc1,,-27.9%
C[C@@H]1CN(CCCn2c3ccccc3c3ccccc32)C[C@H](C)N1,0.794 µM (active),
Cn1c(=O)c2[nH]c(C3CCCC3)nc2n(C)c1=O,12.6 µM (active),
CCCC12CN3CC(CCC)(CN(C1)C3C(O)C(O)C(O)CO)C2=O (configuration not stated),,1.15%
COc1cc([C@@H](O)CO)ccc1OS(=O)(=O)O,,-0.471%
Cc1ccc(Cl)cc1-n1c(=O)cc(N2CC(C)OC(C)C2)[nH]c1=O (configuration not stated),,-1.42%
CN(C)c1ccc(N=Nc2cccc3ccoc23)cc1,0.251 µM (active),
CC(C)CN1CCC2(CC1)CCN(C(=O)c1cc(C(F)(F)F)cc(C(F)(F)F)c1)CC2,,-4.57%
CCN(CC(=O)NCc1cccs1)S(=O)(=O)c1ccc(C(C)C)cc1,,-27.2%
COc1cccc(-c2nccc(N(C)Cc3ccco3)n2)c1,0.631 µM (active),
COc1ccc(NC(=O)COc2ccc(CNCCCN3CCOCC3)cc2OC)cc1,,-19.7%
Fc1ccc(CSc2ncnc3sc4c(c23)CCCC4)cc1,4.47 µM (active),

Structure (SMILES),AC50,"activity, negative = inhibition"
O=C(c1cnccn1)N1CCC2(CC1)CCN(c1ccccn1)CC2,,-13.1%
Cc1nn(-c2ccccc2)c(C)c1/C=N/NC(=O)c1cc(-c2ccc(Cl)s2)[nH]n1,14.1 µM (active),
CCOC(=O)c1sc(NC(=O)CSc2nc(C)cc(C)n2)c(C#N)c1C,10 µM (active),
c1ccc(C[C@@H](Nc2cccnc2)c2ccccc2)cc1,0.2 µM (active),
Cc1ccccc1NS(=O)(=O)c1ccc2[nH]cc(C(=O)N(C)Cc3ccco3)c(=O)c2c1,15.8 µM (active),
CCNc1ncc2nc(-c3ccc(OC)cc3)c(=O)n(Cc3ccc(F)cc3)c2n1,,-16.1%
Cc1cc(C(=O)OCC(=O)NCCC(C)C)c2ccccc2n1,4.47 µM (active),
S=C(Nc1ccc2c(c1)Cc1ccccc1-2)Nc1ccc2c(c1)Cc1ccccc1-2,0.2 µM (active),
Cc1ccc(C(=O)Nc2cc(Cl)ccc2OC(=O)c2ccc(C)cc2)cc1,10 µM (active),
N#CC(C#N)=NNc1ccc2cn[nH]c2c1,1.26 µM (active),
C/C(CCN1CCc2nc(-c3ccccc3)c(-c3ccccc3)cc2C1)=N\O[C@@H](C)CN1CCCc2nc(C)c(C)cc21,,-2.64% [at 11.4 µM]
COc1cc(NC(=O)c2ccc(COCC(F)(F)F)cc2)cc(OC)c1OC,,-21.6%
CCCNc1c(F)c(F)c2c(C)c3ccccc3nc2c1F,0.708 µM (active),
Cc1noc(C)c1-c1nccc(-n2ccnc2)n1,0.2 µM (active),
Cc1cnc(CNc2ncnc3ccc(-c4cccc(C#N)c4)cc23)cn1,0.398 µM (active),
CN1CC[C@@]2(CCCN(C(=O)c3cccn3C)C2)C1,,10.5%
CCOC(=O)C(Sc1ncnc2c1sc1nc(N3CCOCC3)c3c(c12)CCCC3)c1ccccc1 (configuration not stated),,-6.83%
CCNc1ncc2nc(-c3ccc(Cl)cc3)c(=O)n(Cc3cccc(OC)c3)c2n1,,-13.6%
Cc1cccc(CNc2nc(-c3cccnc3)nc3ccccc23)c1,0.631 µM (active),
CCOc1ccc(-c2nnc3n2N=C(c2ccc(OC)cc2)CS3)cc1,3.55 µM (active),
O=C1N=C(N2CCOCC2)S/C1=C/c1cccs1,5.62 µM (active),
Cc1ncc(COP(=O)(O)O)c(C)c1O,,-20.3% [at 11.4 µM]
COC(=O)CNC(=O)CCCCC(=O)NCC(=O)OC,,5.92%
